VACV mCherry inh: inhibitors of vaccinia virus infection (mCherry reporter signal); Vaccinia virus mCherry reporter infection, fluorescence; hit rate 0.63% among 310,000; Potency, µM (series often up to 36.5 µM), inactives show at the highest dose activity change, negative = inhibition, hits mostly inhibitors; AID 720579; calls by dose curve; tested in A549 cells; also: potency is read from the fitted curve at half-maximal effect; % is scaled to controls: 0 for no effect and ±100 for the full control effect; nearly all actives have a fitted effect of over 35% in size
Marburg entry inh: inhibitors of Marburg virus binding or cell entry | hit rate 1.8% among 300,000 | Marburg virus pseudotyped entry inhibition, cell reporter | AID 540276 | Potency, µM (series often up to 37.8 µM), without a hit: at the highest dose activity change, negative = inhibition, usual class: inhibitors; calls by dose curve; tested in HEK293 cells; also: potency is read from the fitted curve at half-maximal effect; % is scaled to controls: 0 for no effect and ±100 for the full control effect
CHX counter: counter-screen for Shiga toxin inhibitors: cycloheximide protein synthesis inhibition | cell reporter, cycloheximide protein synthesis inhibition counterscreen | max response, % | hit rate 12% among 300,000; in the data active = max response mostly above about 13%, no sharp cut-off; inactive = mostly below about 14%; also: read at 38.3 µM for the half of the compounds with a filed dose; 0% is about no effect
Lassa entry inh: Lassa virus entry inhibition; Potency, µM (doses to about 37.9 µM), inactives show at the highest dose activity change, negative = inhibition, hits mostly inhibitors; hit rate 1.2% among 300,000; AID 540256; Lassa virus pseudotype entry inhibition, cell reporter; calls by dose curve; tested in HEK293 cells; also: potency is read from the fitted curve at half-maximal effect; % is scaled to controls: 0 for no effect and ±100 for the full control effect; nearly all actives have a fitted effect of over 50% in size
Shiga inhibitor: Shiga toxin inhibition | Vero cells, Shiga toxin protein synthesis inhibition reporter | hit rate 9.2% among 290,000 | AID 2315 | inhibition, % at 38.7 µM; in the data active = inhibition mostly above about 28%, no sharp cut-off; inactive = mostly below about 43%; also: 0% is about no effect
VACV Venus inh: vaccinia inhibition (Venus reporter). Vaccinia virus Venus reporter expression, fluorescence. hit rate 0.46% among 330,000. Potency, µM (doses to about 36.5 µM), without a hit: top-dose activity change, negative = inhibition, actives largely listed as inhibitors; calls by dose curve; tested in A549 cells; also: potency is read from the fitted curve at half-maximal effect; % is scaled to controls: 0 for no effect and ±100 for the full control effect; nearly all actives have a fitted effect of over 30% in size
* marks the source's active call; other numbers are inactive results; i = inactive; u = inconclusive; x = not tested or not shown; ! = not confirmed by another sample; [ ] = another dose, or the depositor's remark. This excerpt belongs to a sample that is enriched for hits.

SMILES	VACV mCherry inh	Marburg entry inh	CHX counter	Lassa entry inh	Shiga inhibitor	VACV Venus inh
COc1cccc(CC(=O)Nc2ccc(-c3nc4ccccc4s3)cc2)c1	-9%	x	x	20%[46.1 µM]	x	-6%
CCOC(=O)CC(=O)CSc1nc2ccc(C)cc2cc1C#N	-18%	28%	37*	0%	107*	-3%
O=C(NNC(=S)Nc1ccc(Cl)cc1)c1ccccc1OC(F)F	13µM*	u	2	u	12	u
COC(=O)NNC(=O)c1ccc(Cl)cc1Cl	i	u	-2	16%	7	-8%
Cc1ccc(NC2=C/C(=N\S(=O)(=O)c3cccs3)c3ccccc3C2=O)c(C)c1	10µM*	u	13*	u	7	6.3µM*
CCOCCCn1c(SCC(=O)Nc2ccccc2OC)nc2c(oc3ccccc32)c1=O	-8%	-6%[46.1 µM]	x	x	x	8%
COc1ccccc1NS(=O)(=O)c1cccc(NC(=O)c2[nH]c(C)c(C(C)=O)c2C)c1	x	x	-2	x	-5	x
CN(Cc1cccs1)C(=O)CCc1c[nH]c2ccccc12	u	22%[46.1 µM]	16*	-12%[46.1 µM]	60	-12%
COc1cccc(-c2nc(CS(=O)CC(=O)NCCc3ccc(C)cc3)c(C)o2)c1 (centres undefined)	i	-4%[46.1 µM]	-4	8%[46.1 µM]	-2	-15%
CCn1ccc2cc(S(=O)(=O)N3CCC(C(=O)NCc4cccc(C)c4)CC3)ccc21	-20%	x	x	-1%[46.1 µM]	x	-11%
O=C(COc1ccccc1Cl)N1CCc2ccccc21	5%	u	41*	0%	101*	-16%
Cc1cc2ncn(/N=C/c3cccnc3)c2cc1C	-29%	-13%	-2	-23%	-11	-19%
O=C1CC2CCCN2C=C1I (centres undefined)	i	x	x	x	x	1%
Cn1c(SCc2cccc(F)c2)nnc1-c1cnccn1	i	u	29*	7%	64*	-8%
Nc1nc(N)c2cc(Sc3ccc(Cl)cc3)ccc2n1	u	x	x	x	x	6.3µM*
CCOC(=O)C1(Cc2cccc(F)c2)CCN(C(=O)c2cnc(C)cn2)CC1	i	-2%[46.1 µM]	7	23%[46.1 µM]	-11	-2%
CCOC(=O)c1sc(NC(=O)c2cc(-c3ccccc3C)nc3ccccc23)c(C#N)c1C	u	u	4	11µM*	5	u
N#Cc1nc(-c2ccc(OCc3ccccc3Cl)cc2)oc1N1CCCCCC1	27%	x	x	x	x	-13%
O=C(NC(=S)NCCSc1ccccc1)c1cccnc1	-18%	u	27*	7%	37*	-16%
Cc1ccc(/C=N/NC(=O)c2cc3c(ccc4ccccc43)o2)o1	-14%	-16%[46.1 µM]	3	-23%[46.1 µM]	3	-10%
O=C(Cc1ccccc1)Nc1ccc(-c2nnc(-c3ccco3)o2)cc1	-12%	-13%[46.1 µM]	17*	14%	13	8%
Cc1cc(N)n2nc(-c3ccccc3)c(-c3ccccc3)c2n1	x	x	11	x	53	x
COc1ccc2c(c1)CC/C(=C\c1ccc(OC)c(Cn3cccn3)c1)C2=O	x	u	26	-12%	23	x
O=C(O)CCSc1ccc2ccccc2n1	-6%	-2%[46.1 µM]	13	-9%	30*!	-18%
Cc1ccc(C(=O)NNC(=O)c2ccccc2OCc2c(C)noc2C)cc1	-7%	3.5µM*	x	6%	x	-1%
SMILES	VACV mCherry inh	Marburg entry inh	CHX counter	Lassa entry inh	Shiga inhibitor	VACV Venus inh
COc1ccc(CCCc2nnc(SCC(=O)Nc3ccc(C)cc3)o2)cc1	-9%	-2%[46.1 µM]	x	3%[46.1 µM]	x	-2%
CCOC(=O)c1nn(-c2ccc3c(c2)OCCO3)cc1O	-16%	u	40*	x	84*	-10%
Cc1ccccc1C1C=C(c2ccc(Cl)cc2)Nc2nnnn21 (centres undefined)	-13%	x	x	-1%[46.1 µM]	x	-23%
COc1ccccc1C(c1nnnn1Cc1ccco1)N1CCN(c2cccc(C)c2C)CC1 (centres undefined)	x	u	28*	9.2µM*	43*	x
O=C(Nc1ccc(Cl)c(Cl)c1)OCc1cnc(Cl)s1	x	-7%	20*	17%	15	u
Cc1ccc(OCC(=O)NCc2ccccn2)c(Br)c1	-23%	13%	31*	u	78*	-16%
COc1ccc(Cl)cc1NC(=O)CCC(=O)N1CCOc2ccccc21	-12%	-14%[46.1 µM]	x	4%[46.1 µM]	x	-16%
COc1cc(C2CC(=O)N(CC(=O)Nc3ccccc3F)c3ccccc3S2)cc(OC)c1OC (centres undefined)	-12%	u	x	x	x	-8%
O=C(O)C1CCN(C(=O)COc2ccc3c(c2)oc(=O)c2ccccc23)CC1	3%	x	-2	x	-2	-4%
C=CCN(C(=O)CCc1ccccc1OC)c1nc(-c2ccc(S(C)(=O)=O)cc2)cs1	-23%	u	39*	u	63*	-22%

Source: PubChem (National Center for Advancing Translational Sciences (NCATS))
